High-throughput results as filed in PubChem.
A selection: hits, their analogues and other compounds. The true share with any hit is near 3%.
SENP7 inh – blocks the human protease SENP7; Q9BQF6; recombinant SENP7, Z-RLRGG-aminoluciferin luminescence, 40 min; inhibition, % at 5 µM; hit rate 1.5% among 330,000;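 active = inhibition above about 50% at the single test dose, limit read from the data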;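 note: plate controls were DMSO with enzyme for no effect and no enzyme buffer wells for full effect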
Target sequence (Q9BQF6 706-1050 limits assumed): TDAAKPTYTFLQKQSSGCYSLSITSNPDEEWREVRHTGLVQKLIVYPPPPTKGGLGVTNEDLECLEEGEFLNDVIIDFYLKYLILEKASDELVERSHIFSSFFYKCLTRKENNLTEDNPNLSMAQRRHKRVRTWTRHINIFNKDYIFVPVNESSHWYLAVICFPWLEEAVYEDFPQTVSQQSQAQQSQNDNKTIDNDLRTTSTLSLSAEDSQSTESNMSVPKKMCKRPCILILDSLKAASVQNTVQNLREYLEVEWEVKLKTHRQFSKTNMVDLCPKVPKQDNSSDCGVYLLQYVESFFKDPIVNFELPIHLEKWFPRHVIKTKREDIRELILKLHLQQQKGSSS
PPC-1+TRAIL kill – kills PPC-1 cancer cells in the presence of TRAIL | PPC-1 cells + TRAIL, ATPLite viability luminescence | cell killing (% activity), % at 4 µM or 5 µM | hit rate 0.41% among 220,000 | AID 1443;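 active = cell killing above 50% in the first pass at 4 µM, then a duplicate retest at 5 µM averaging 50% or more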;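 note: plate controls were cells with TRAIL plus DMSO for no effect and medium-only wells lacking cells for full effect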
SENP6 block – inhibitors of human SENP6 protease; Q9GZR1; Recombinant SENP6 catalytic domain, aminoluciferin luminescence; inhibition, % at 10 µM; hit rate 1.8% among 330,000;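 active = inhibition above about 50% at the single tested dose, limit read from the data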;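 note: plate controls were DMSO wells with enzyme for no effect and DMSO wells lacking enzyme for full effect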
SENP8 block-1 – blocks human SENP8 cleavage of Nedd8 substrate. Q96LD8. recombinant SENP8, Nedd8 substrate fluorescence. inhibition, % at 20 µM. AID 602440. hit rate 0.64% among 360,000; in the data active = inhibition mostly above about 40%, no sharp cut-off; inactive = mostly below about 27%
Target sequence (Q96LD8 whole entry, looked up): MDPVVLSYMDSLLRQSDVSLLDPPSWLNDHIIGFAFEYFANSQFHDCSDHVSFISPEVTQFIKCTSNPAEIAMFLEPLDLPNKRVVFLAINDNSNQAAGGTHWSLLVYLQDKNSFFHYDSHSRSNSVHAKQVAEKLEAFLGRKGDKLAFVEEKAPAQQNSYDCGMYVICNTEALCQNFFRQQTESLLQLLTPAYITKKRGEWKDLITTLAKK
SENP8 block-2 – inhibitors of human SENP8 protease; inhibition, % at 10 µM; hit rate 1.2% among 330,000; purified SENP8, Z-RLRGG-aminoluciferin cleavage, luminescence; Q96LD8; in the data active = inhibition above about 50%
TRAIL sens C8 – sensitizes caspase-8 expressing cells to TRAIL. AID 624354. NB7+C8 cells + TRAIL, ATPlite viability luminescence. inhibition (viability loss, TRAIL sensitization), % at 10 µM. hit rate 1% among 360,000;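 active = compounds causing at least 50% loss of cell viability in the single-dose screen, relative to plate controls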
Starred values were filed as active, the others as inactive; nt = not tested or not shown.

SMILES	SENP7 inh	PPC-1+TRAIL kill	SENP6 block	SENP8 block-1	SENP8 block-2	TRAIL sens C8
O=C(OCC12CC3CC(CC(C3)C1)C2)c1ccc(NCc2cc(O)ccc2O)cc1	nt	nt	nt	15	nt	92*
c1csc(-c2ccc3ccccc3n2)c1	80*	15	76*	-382	57*	5
Cc1ccc(OC(C)C(=O)Nc2ncc(Cl)cc2Cl)c([N+](=O)[O-])n1 (stereo unspecified)	-7	nt	-11	-165	-7	-2
c1ccc(Cc2nc3ccccc3[nH]2)cc1	10	nt	-6	12	1	-8
COc1ccc(CNC(=O)C2CCN(C(=O)[C@@H]3Cc4ccccc4CN3)CC2)cc1	-14	nt	4	-3	-5	8
O=S(=O)(N=C1C=CC(=NS(=O)(=O)c2ccccc2)c2ccccc21)c1ccccc1	nt	nt	nt	74*	nt	-2
N/C(=N\OC(=O)c1cccc(Br)c1)c1ccccn1	98*	nt	96*	3	86*	77*
O=[N+]([O-])c1cc(/C=N/N/C(=N/c2ccccn2)c2ccccn2)ccc1O	-2	11	15	47*	1	5
COc1nn(-c2ccccc2)c(=O)c(Cl)c1Cl	-10	nt	3	2	-6	91*
Cc1nonc1C(=O)N/N=C/c1cccc(O)c1	92*	9	84*	14	87*	-7
Nc1nc(N)c2cc(Sc3cccc(C(F)(F)F)c3)ccc2n1	nt	nt	nt	-476	nt	73*
N#CC1=C(N)SC(N)=C(C#N)C1c1ccnc2ccccc12	-2	15	1	-306	-9	-14
Nc1nc(-c2ccccc2)nc2nonc12	nt	nt	nt	-102	nt	-19
O=C(NCCCN1CCCC1=O)c1cccc(S(=O)(=O)N2CCN(c3ccc(F)cc3)CC2)c1	-5	nt	2	9	2	8
O=C(NCC1COc2ccccc2O1)c1cccc(S(=O)(=O)NCc2ccccc2)c1 (stereo unspecified)	-6	nt	-8	7	-8	18
CC(=O)N(/N=C1\Sc2ccccc2C1=O)c1ccccc1	nt	16	nt	74*	nt	6
Cc1c(N2C(=O)/C(=C/c3ccc(N(C)C)cc3)N(C)C2=S)c(=O)n(-c2ccccc2)n1C	nt	nt	nt	44*	nt	-16
Cc1ccsc1/C=N/Nc1ccc(F)cc1F	9	nt	50*	-2	56*	5
COc1cccc(NC(=O)C(NCCc2ccc(S(N)(=O)=O)cc2)c2ccccc2)c1 (stereo unspecified)	0	nt	9	11	-2	-4
N/C(=N\OC(=O)c1ccccc1)C(Cc1ccccc1)C(=O)NOC(=O)c1ccccc1 (stereo unspecified)	nt	nt	nt	-24	nt	89*
c1ccc2c(c1)COc1c3cc4c(cc3nn1-2)OCO4	nt	nt	nt	10	nt	59*
CCOc1ccccc1C(=O)NCC(=O)NCCCSc1ccccc1	2	nt	4	7	0	-7
COc1cc(/C=N/N2CCOCC2)ccc1OCc1ccccc1	2	22	13	10	-15	18
Cn1cnc([N+](=O)[O-])c1Sc1nc(N)nc2c1ncn2C1CC(O)C(CO)O1 (stereo unspecified)	nt	nt	nt	7	nt	72*
CN(C)/C=C(\C=O)c1onc(-c2ccccc2Cl)c1C#N	-1	-6	-13	-8	-7	-4
SMILES	SENP7 inh	PPC-1+TRAIL kill	SENP6 block	SENP8 block-1	SENP8 block-2	TRAIL sens C8
NC(=O)C[C@H](N)c1cn([C@@H](CC(N)=O)C(=O)N2CCNCC2)nn1	3	nt	3	22	-11	-21
O=C1C(=O)c2c(C(=O)c3ccccc3)coc2-c2ccccc21	8	5	37	61*	5	-1
O=C(c1cc2nc(-c3ccccc3)cc(C(F)(F)F)n2n1)N1CCCC1	nt	nt	nt	-210	nt	15
COc1cccc(NC(=O)CCc2c(C)nc3nc(CNC(=O)c4cccc(F)c4)nn3c2C)c1	7	nt	5	4	-5	-24
CC1OC(CC(=O)O)CC2=C1C(=O)c1c(O)cccc1C2=O (stereo unspecified)	nt	nt	nt	89*	nt	92*
COc1cc(C(=O)Oc2ccccc2/C=N/NC(=O)c2ccc(C)cc2)cc(OC)c1OC	8	47	-6	26	-2	50*
CC(=O)Oc1ccc(C(=O)Nc2ccc(S(=O)(=O)NCC3CCCO3)cc2)cc1 (stereo unspecified)	0	nt	-8	8	-3	18
CC[C@H]1CN2CCc3cc(OC)c(OC)cc3C2C[C@@H]1C[C@H]1NCCc2cc(OC)c(OC)cc21 (stereo partly specified)	-14	nt	11	6	6	56*
Cc1ccc2nc(N3C(=O)C(O)=C(C(=O)c4ccc(C)o4)C3c3ccco3)sc2c1 (stereo unspecified)	76*	nt	78*	-132	64*	-19
CC1=NN(C(N)=S)C(=O)C1N=Nc1ccccc1[N+](=O)[O-] (stereo unspecified)	nt	nt	nt	28	nt	3
C/C=C/c1ccc(OCCCNC2CCCC2)c(OC)c1	-9	34	-25	18	-12	54*
O=c1cc(-c2ccc(O)c(O)c2)oc2ccc3ccccc3c12	99*	nt	95*	-87	96*	74*
CC(=O)C[C@@H](O)CC(=O)[C@H]1OC(=O)[C@H](C)CCCCc2ccccc21	-2	nt	3	0	2	0
CC(=O)Nc1ccc(NC(=O)c2nc(S(=O)(=O)Cc3cccc(C)c3)ncc2Cl)cc1	-1	nt	11	20	0	90*
CC(C)(C)C(=O)[C@@H]1[C@@H]2C(=O)N(c3ccc4c(c3)OCCO4)C(=O)[C@@H]2C2c3ccccc3C=CN21 (stereo partly specified)	10	-7	24	60*	14	-19
CC(=O)Nc1ccc(S(=O)(=O)Nc2ccc(N3CCOCC3)cc2)cc1	-9	-4	0	8	-11	1
COc1ccc(C(=O)NCCCNC(=O)c2ccccn2)cc1Br	-1	nt	0	12	6	3
N#C/C(=C/c1ccc(Br)o1)C(N)=O	-10	19	-14	5	-12	-10
COC(=O)c1ccc(N/N=C/c2cc([N+](=O)[O-])cc(OC)c2O)cc1	17	-10	34	35	29	-1
COc1ccc(OC)c(N(CCN2C(=O)c3ccccc3C2=O)C(=O)CCl)c1	nt	nt	nt	9	nt	94*
Cc1cc(=O)n2nc(N3CCCC(C(=O)NCc4ccccc4)C3)sc2n1 (stereo unspecified)	-7	nt	4	7	10	-1
COc1ccc(C)cc1NC(=O)CN(Cc1nnc(-c2ccc(Cl)cc2)o1)C1CCCC1	-1	25	-4	-2	-7	85*
O=C(NCCc1ccc2c(c1)OCCO2)c1cc(S(=O)(=O)N2CCCC2)ccc1Br	nt	nt	nt	2	nt	6
O=C(Nc1cccc(-c2ccc(N3CCCCC3)nn2)c1)C(F)(F)F	6	nt	34	-21	34	89*
CCNc1c(NC(=O)c2ccc3c(c2)OCO3)c(=O)oc2ccccc12	-10	nt	1	1	-14	-11
CC(Oc1ccc(Cl)cc1Cl)C(=O)OCC(=O)c1c(N)n(C)c(=O)n(C)c1=O (stereo unspecified)	5	nt	-4	28	5	11
